Measurements taken from ChEMBL document CHEMBL3988442, “University of Dundee, Small-Polar-MMV Screening Library” (2021).
For some of these results: Potency and affinity values are given separately.

How the values were obtained:
Design in all cases: scale not given: direction of the effect not stated beside the values
[1] = molecular target: Protein translocase subunit SecA (Escherichia coli (strain K12)) (UniProt P10408); experiment: Assay to Identify E. coli SecA ATPase Inhibitors; format: functional; conditions: 30 µM
[2] = molecular target: T1, Ubiquitin-activating enzyme e1, putative (Leishmania donovani (strain BPK282A1)) (UniProt E9BSI1); experiment: Leishmania donovani Ubiquitin Activating Enzyme (LdE1); format: functional; conditions: 30 µM
T1 sequence (whole entry): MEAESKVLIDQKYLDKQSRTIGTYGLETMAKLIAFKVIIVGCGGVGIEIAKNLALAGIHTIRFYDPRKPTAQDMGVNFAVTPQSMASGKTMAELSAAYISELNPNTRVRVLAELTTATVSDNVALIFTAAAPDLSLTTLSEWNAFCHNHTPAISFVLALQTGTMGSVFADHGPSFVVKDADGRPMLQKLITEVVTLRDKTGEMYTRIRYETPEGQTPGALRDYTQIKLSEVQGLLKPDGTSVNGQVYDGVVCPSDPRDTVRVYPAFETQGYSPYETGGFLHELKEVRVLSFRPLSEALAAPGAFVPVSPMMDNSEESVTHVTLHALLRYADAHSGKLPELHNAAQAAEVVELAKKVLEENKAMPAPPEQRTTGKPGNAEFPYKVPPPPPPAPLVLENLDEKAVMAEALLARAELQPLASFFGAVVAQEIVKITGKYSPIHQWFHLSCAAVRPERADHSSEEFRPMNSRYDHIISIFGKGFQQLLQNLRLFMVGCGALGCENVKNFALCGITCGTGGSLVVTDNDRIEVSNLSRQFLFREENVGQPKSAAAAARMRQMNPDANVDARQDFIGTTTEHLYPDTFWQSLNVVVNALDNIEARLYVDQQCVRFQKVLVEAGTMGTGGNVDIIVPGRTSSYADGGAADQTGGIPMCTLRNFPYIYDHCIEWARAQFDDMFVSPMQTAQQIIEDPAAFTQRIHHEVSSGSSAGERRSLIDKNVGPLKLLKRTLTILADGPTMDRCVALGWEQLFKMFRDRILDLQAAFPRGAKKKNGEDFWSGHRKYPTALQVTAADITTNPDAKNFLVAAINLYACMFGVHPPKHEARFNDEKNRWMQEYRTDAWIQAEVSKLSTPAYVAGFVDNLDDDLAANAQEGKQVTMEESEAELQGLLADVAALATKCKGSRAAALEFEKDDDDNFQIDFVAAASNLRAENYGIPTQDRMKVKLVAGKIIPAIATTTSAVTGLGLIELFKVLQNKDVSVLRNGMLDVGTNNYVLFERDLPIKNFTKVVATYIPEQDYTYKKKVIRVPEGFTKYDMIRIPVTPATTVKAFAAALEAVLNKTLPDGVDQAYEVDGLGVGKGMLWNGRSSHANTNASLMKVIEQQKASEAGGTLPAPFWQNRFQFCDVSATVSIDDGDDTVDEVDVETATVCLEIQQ

[3] = molecular target: AMP-activated protein kinase, AMPK (Homo sapiens) (UniProt P54646+O43741+P54619+Q9UGJ0+Q9Y478+Q13131+Q9UGI9); experiment: AMP-dependent Kinase enzyme assay. An in vitro enzyme assay that detects ADP turnover that is directly proportional to AMPK activity. This uses naive AMPK that is activated during the assay with MK-8722; format: functional; conditions: 30 µM
[4] = molecular target: Sialic acid-binding Ig-like lectin 9 (Homo sapiens) (UniProt Q9Y336); experiment: Hs-Siglec9 ALPHAscreen SOP 20170721; conditions: 10 µM
[5] = system: Trypanosoma cruzi; experiment: Trypanosoma cruzi phosphomannomutase and mannose-1-phosphate guanylyltransferase assay; format: functional; conditions: 10 µM
[6] = molecular target: T2, Arginase-2, mitochondrial (Homo sapiens) (UniProt P78540); experiment: in vitro enzyme assay to detect the production of urea directly proportional to the activity of Arginase II; format: functional; conditions: 33.3 µM; also: in the data most compounds retested in dose-response had high values
T2 sequence (whole entry): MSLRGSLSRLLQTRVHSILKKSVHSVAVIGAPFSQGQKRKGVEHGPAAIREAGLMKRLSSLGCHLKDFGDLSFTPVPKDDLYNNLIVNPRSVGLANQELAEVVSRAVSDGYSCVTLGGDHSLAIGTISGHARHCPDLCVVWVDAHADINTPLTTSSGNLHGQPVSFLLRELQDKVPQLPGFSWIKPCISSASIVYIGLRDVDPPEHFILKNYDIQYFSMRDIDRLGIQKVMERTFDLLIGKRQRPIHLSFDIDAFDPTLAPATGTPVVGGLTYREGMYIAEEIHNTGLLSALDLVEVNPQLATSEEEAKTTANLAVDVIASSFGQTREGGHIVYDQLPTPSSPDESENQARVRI

[7] = molecular target: T3, Proteasome subunit beta (Trypanosoma cruzi) (UniProt O96673); experiment: Trypanosoma cruzi proteasome chymotrypsin-like activity (TcProtChymo) assay.; also: in the data most compounds retested in dose-response had high values; format: functional; conditions: 9.37 µM
T3 sequence (whole entry): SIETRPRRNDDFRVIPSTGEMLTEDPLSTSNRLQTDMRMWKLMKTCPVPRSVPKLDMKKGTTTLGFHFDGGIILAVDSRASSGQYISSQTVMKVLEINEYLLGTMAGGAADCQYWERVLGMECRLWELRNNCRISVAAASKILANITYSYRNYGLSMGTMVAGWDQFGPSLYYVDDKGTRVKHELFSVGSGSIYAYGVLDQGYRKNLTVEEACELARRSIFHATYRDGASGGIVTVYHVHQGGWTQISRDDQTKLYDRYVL

[8] = organism: Homo sapiens; experiment: To identify inhibition of the IFN signalling (Jak-Stat) pathway via expression of an eGFP reporter gene under the control of an IFN-stimulated response element (ISRE) containing MxA promoter.; format: functional; conditions: 30 µM
[9] = molecular target: T4, Tyrosyl-tRNA synthetase, putative (Trypanosoma cruzi (strain CL Brener)) (UniProt Q4DSP6); experiment: Trypanosoma cruzi tyrosyl tRNA synthetase (TcYRS) _High Tyrosine SOP; format: functional; conditions: 30 µM; also: in the data most compounds retested in dose-response had high values
T4 sequence (whole entry): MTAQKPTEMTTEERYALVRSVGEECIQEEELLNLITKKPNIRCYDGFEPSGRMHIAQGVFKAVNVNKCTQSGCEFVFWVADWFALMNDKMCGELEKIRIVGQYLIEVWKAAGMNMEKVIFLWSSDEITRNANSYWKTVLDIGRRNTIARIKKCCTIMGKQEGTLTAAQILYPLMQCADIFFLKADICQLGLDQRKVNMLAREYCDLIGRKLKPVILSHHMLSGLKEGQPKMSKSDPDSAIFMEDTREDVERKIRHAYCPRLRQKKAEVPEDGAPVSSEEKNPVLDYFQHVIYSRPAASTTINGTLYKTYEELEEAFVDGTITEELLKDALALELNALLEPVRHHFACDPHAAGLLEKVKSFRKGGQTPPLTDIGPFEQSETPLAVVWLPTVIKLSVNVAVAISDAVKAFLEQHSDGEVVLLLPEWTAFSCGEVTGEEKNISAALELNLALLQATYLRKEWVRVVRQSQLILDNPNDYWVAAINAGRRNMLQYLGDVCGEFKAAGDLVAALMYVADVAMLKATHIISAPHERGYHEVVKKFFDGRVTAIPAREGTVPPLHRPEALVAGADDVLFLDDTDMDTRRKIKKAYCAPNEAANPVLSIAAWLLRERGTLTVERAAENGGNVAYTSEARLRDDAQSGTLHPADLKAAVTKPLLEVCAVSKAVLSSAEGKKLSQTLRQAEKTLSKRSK

[10] = molecular target: T4, Tyrosyl-tRNA synthetase, putative (Trypanosoma cruzi (strain CL Brener)); experiment: Trypanosoma cruzi tyrosyl tRNA synthetase (TcYRS) SOP; format: functional; conditions: 30 µM
[11] = molecular target: Chromo domain-containing protein 1 (Saccharomyces cerevisiae (strain ATCC 204508 / S288c) (Baker's yeast)) (UniProt P32657); experiment: ScCHD-1 Enzyme Inhibition Assay; format: functional; conditions: 30 µM; also: in the data most compounds retested in dose-response had high values
Chain of Chromo domain-containing protein 1 (Saccharomyces cerevisiae (strain ATCC 204508 / S288c) (Baker's yeast)) (P32657 whole entry, the tested form may be a part): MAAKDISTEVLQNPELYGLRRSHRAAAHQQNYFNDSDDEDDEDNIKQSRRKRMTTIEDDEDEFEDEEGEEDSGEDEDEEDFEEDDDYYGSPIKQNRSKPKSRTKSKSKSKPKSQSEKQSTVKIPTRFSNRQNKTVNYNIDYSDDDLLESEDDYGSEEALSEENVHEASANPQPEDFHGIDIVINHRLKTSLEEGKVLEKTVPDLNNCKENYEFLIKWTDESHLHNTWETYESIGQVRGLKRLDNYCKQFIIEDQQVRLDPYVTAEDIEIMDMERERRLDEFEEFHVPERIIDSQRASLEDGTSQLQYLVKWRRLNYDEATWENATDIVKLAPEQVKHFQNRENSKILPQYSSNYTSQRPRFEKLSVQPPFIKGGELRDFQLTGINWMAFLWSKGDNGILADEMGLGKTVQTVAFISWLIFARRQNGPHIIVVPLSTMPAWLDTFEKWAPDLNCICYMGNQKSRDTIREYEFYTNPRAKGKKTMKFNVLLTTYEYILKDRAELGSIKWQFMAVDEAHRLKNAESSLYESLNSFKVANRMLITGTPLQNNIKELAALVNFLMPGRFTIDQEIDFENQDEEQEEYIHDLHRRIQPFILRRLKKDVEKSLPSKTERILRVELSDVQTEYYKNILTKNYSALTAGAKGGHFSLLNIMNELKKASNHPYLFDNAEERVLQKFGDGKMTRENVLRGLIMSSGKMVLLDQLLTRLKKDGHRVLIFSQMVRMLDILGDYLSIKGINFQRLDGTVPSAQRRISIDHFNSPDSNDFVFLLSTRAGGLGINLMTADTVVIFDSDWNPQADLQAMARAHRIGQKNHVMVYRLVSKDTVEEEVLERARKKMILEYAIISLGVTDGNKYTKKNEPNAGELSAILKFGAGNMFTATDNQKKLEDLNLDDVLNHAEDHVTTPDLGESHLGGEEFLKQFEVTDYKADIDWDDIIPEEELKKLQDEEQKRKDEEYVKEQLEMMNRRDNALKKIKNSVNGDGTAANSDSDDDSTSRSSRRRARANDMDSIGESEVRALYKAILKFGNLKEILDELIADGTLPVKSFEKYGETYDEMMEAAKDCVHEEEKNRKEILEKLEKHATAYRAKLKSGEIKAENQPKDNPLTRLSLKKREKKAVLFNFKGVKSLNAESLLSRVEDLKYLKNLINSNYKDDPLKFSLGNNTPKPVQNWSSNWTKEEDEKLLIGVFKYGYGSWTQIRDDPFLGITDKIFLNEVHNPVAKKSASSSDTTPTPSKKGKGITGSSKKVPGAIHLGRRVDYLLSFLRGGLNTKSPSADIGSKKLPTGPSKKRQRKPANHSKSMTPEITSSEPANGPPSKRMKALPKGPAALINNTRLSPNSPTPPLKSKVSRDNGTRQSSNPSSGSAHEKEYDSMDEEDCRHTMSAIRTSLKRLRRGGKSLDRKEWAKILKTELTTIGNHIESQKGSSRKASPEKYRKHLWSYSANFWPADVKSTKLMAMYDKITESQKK

Chain of Protein translocase subunit SecA (Escherichia coli (strain K12)) (P10408 whole entry): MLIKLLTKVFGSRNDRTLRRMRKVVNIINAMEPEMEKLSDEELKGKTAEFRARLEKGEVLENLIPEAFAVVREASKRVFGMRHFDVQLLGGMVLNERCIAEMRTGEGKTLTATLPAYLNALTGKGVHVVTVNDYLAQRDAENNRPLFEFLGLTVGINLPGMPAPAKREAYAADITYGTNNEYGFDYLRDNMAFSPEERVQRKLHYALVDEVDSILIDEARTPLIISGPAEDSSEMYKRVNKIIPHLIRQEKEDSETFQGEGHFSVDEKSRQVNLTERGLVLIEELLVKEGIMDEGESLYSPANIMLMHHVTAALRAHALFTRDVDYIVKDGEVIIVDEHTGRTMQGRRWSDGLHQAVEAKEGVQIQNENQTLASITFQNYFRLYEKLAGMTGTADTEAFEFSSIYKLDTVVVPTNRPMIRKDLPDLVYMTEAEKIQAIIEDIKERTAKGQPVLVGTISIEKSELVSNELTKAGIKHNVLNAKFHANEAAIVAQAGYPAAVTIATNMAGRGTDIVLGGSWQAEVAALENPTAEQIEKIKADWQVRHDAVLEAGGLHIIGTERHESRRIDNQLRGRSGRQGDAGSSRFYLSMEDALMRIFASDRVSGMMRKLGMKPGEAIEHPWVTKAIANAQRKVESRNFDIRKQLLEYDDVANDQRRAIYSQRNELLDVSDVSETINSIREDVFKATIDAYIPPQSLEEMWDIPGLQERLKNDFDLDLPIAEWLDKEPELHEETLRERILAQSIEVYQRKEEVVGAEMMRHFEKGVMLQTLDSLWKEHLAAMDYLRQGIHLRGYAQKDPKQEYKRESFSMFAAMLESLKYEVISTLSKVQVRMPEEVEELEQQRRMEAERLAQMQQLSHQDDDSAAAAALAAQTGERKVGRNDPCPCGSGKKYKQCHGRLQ
Chain of Sialic acid-binding Ig-like lectin 9 (Homo sapiens) (Q9Y336 whole entry): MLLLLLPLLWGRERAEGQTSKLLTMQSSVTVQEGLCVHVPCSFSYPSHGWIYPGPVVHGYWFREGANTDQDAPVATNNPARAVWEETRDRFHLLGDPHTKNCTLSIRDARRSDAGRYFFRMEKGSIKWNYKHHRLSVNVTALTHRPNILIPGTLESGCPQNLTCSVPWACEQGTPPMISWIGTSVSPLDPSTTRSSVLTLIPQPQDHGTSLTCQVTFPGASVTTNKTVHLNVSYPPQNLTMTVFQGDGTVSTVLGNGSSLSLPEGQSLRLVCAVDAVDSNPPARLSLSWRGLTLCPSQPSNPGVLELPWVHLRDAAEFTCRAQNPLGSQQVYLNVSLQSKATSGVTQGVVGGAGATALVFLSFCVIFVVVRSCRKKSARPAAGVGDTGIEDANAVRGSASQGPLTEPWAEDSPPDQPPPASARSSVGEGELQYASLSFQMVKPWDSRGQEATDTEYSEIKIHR

| SMILES | Percent Effect [1] [%] | Percent Effect [2] [%] | Percent Effect [3] [%] | Percent Effect [4] [%] | Percent Effect [5] [%] | Percent Effect [6] [%] | Percent Effect [7] [%] | Percent Effect [8] [%] | Percent Effect [9] [%] | Percent Effect [10] [%] | Percent Effect [11] [%] |
| --- | --- | --- | --- | --- | --- | --- | --- | --- | --- | --- | --- |
| CS(=O)(=O)N[C@@H]1CN(C(=O)c2ccccn2)[C@@H]2CCCO[C@@H]21 | -5.18 | 5.41 | 4.88 | 2.32 | -0.489 | 2.87 | 18.4 | -7.84 | 4.32 | 7.69 | -0.379 |
| COc1cc(NC(=O)c2ccccc2F)c(C(=O)N(C)C)cc1OC | 1.19 | 5.2 | 0.986 | 2.38 | -7.96 | -8.28 | 18.8 | -4.11 | 3.23 | 11.1 | -2.46 |
| O=C(CCCc1nc2ccccc2[nH]1)N1CCCC(n2cccn2)C1 (stereo unspecified) | -4.65 | 10.5 | -3.13 | 5.64 | 8.27 | -5.36 | 7.18 | -2.05 | 5.39 | 17.1 | -12 |
| Cn1cc(S(=O)(=O)N2CCCC2CC(=O)c2cccs2)cn1 (stereo unspecified) | 2.62 | 0 | 0.659 | -5.21 | -5.79 | 1.43 | 14.8 | 11.2 | 2.65 | 4.88 | -3.57 |
| CCN(CC)S(=O)(=O)N1CCCC(c2ccc(C(=O)O)cc2)C1 (stereo unspecified) | -1.63 | -2.7 | 0.184 | 8.84 | -4.44 | -4.76 | 0.69 | -0.683 | 2.65 | 0 | -0.737 |
| CCS(=O)(=O)N1CCO[C@H]2[C@H](OCC3CCCC3)CC[C@@H]21 | -3.86 | 5.33 | 0.773 | 0.841 | 5.21 | -50.7 | 7.01 | 2.31 | 1.04 | 15 | -5.43 |
| CC(C(=O)NCc1ccc(-n2cncn2)nc1)n1ccnc1 (stereo unspecified) | -3.77 | 2.6 | 0.227 | 15 | 2.25 | 1.05 | -1.21 | -15.5 | 2.86 | 2.35 | -8.54 |
| CN1CCC(c2nnc(CN3CCC(O)CC3)n2C)CC1 | -3.38 | 8.22 | 6.23 | -1.15 | -1.76 | 1.82 | 8.87 | 1 | 4.3 | 15 | -4.74 |
| Cc1nc(C)n(CC2CCCCN2CC(=O)Nc2ccncc2)n1 (stereo unspecified) | 1.21 | 23.4 | -4.4 | -2.19 | -9.74 | 3.56 | 8.11 | 27.5 | 5.83 | -2.44 | -9.59 |
| Cc1cc(C)c(CNC(=O)NCC(c2ccccc2)N(C)C)c(=O)[nH]1 (stereo unspecified) | -3.19 | -2.63 | -5.47 | 13.4 | 2.52 | 1.08 | -0.592 | 4 | 7.39 | 18.5 | -3.01 |
| COc1ccc(NCc2nc(=O)n(CCC(C)C)[nH]2)cc1 | -3.47 | 10.5 | 11.6 | 5.94 | -0.0974 | -8.28 | 8.92 | -19 | 4.25 | 10.4 | -2.13 |
